From PubChem BioAssay AID2533 (National Center for Advancing Translational Sciences (NCATS), 2010)
Records with an inconclusive call do not appear. Where a call stands in place of a potency, no number is given. Activity calls are given as the source filed them. Calls follow the shape of the dose curve; as a rule, active = well fitted activation curve with a large enough effect; inconclusive = small, poorly fitted or top-dose-only effect; inactive = flat fitted curve, though single readings scatter.

Target: Pyruvate kinase PKM (Homo sapiens) (UniProt P14618)
Assay: Confirmation Concentration-Response Assay for Activators of Human Muscle isoform 2 Pyruvate Kinase: for Probe SAR; also: nearly all actives have a fitted effect of over 60% in size
Settings: purified PKM2, ATP generation, Kinase-Glo luminescence; series mostly up to 57.5 µM
Procedure, shortened: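 Purified hPK-M2 at 0.1 nM final converted ADP (0.1 mM) and PEP (0.5 mM) to ATP over 1 hour at room temperature in imidazole buffer, pH 7.2. ATP formed was measured by Kinase-Glo luminescence, normalized to no-enzyme and uninhibited controls.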
Potency is read from the fitted curve at half-maximal effect.

Pyruvate kinase PKM (Homo sapiens), sequence (P14618 whole entry, looked up, canonical isoform): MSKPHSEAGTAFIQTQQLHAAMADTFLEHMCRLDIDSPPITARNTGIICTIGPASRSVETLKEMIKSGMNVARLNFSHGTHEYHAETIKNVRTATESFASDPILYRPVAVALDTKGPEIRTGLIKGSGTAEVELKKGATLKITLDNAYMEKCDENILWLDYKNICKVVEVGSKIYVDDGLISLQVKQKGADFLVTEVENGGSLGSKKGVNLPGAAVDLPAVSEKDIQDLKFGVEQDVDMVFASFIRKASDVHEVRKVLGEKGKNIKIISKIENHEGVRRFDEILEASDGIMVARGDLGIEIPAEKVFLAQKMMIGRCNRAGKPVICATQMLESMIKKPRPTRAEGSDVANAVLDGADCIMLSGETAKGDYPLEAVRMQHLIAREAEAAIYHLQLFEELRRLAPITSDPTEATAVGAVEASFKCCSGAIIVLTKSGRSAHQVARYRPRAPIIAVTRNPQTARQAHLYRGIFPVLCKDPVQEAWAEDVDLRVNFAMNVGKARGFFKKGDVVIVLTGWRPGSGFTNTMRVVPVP

Row | Compound | Potency
1 | Nc1cccc(S(=O)(=O)N2CCN(S(=O)(=O)c3c(F)cccc3F)CC2)c1 | 130 nM (active)
2 | Cc1ccc2nc(-c3ccc(C)o3)c(Nc3ccc(F)cc3)n2c1 | inactive
3 | CN(C)c1cccc(S(=O)(=O)N2CCCN(S(=O)(=O)c3ccc4c(c3)OCCO4)CC2)c1 | 163 nM (active)
4 | O=S1(=O)N=C(Oc2cccc(-c3ccccc3)c2)c2ccccc21 | inactive
5 | Cc1ccccc1N(C)C1=N[S+](=O)([O-])c2ccccc21 | inactive
6 | Cc1ccc(-c2nc3ccccn3c2Nc2ccc(F)cc2)o1 | inactive
7 | Cc1ccc(Nc2c(-c3ccc(C)s3)nc3ccccn23)cc1 | 14600 nM (active)
8 | O=S1(=O)N=C(Oc2ccccc2C(F)(F)F)c2ccccc21 | inactive
9 | Cc1ccc(NS(=O)(=O)c2cc3c(cc2Cl)NC(=O)CO3)cc1C | 410 nM (active)
10 | O=C1c2ccccc2C(=O)N1c1nccs1 | inactive
11 | CC(=O)Nc1ccccc1OC1=N[S+](=O)([O-])c2ccccc21 | inactive
12 | Cc1ccc2nc(-c3ccc(C)o3)c(NC3CCCC3)n2c1 | inactive
13 | COc1ccc(-c2nc3ccccn3c2Nc2ccccc2C)cc1 | 14600 nM (active)
14 | O=C(O)c1ccccc1OC1=NS(=O)(=O)c2ccccc21 | inactive
15 | O=C1c2ccccc2C(=O)N1c1ccccn1 | inactive
16 | Cc1ccc(NC(=O)c2ccc3c(c2)CCC(=O)N3)cc1C | inactive
17 | Nc1cc(S(=O)(=O)N2CCN(S(=O)(=O)c3ccc4c(c3)OCCO4)CC2)ccn1 | 3260 nM (active)
18 | Cc1ccccc1OC1=NS(=O)(=O)c2ccccc21 | inactive
